Screening results (PubChem BioAssay)
TDP1 cell noCPT: qHTS for Inhibitors of human tyrosyl-DNA phosphodiesterase 1 (TDP1): qHTS in cells in absence of CPT; DT40 Tdp1-/- hTDP1 cells, no CPT, ATP luminescence, 48 h; 15% of 420,000 active; Potency, µM (top dose mostly 46.2 µM), inactives show top-dose activity change, negative = growth inhibition, hits mostly inhibitors; also: nearly all actives have a fitted effect of over 55% in size
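Seeded 400 DT40-hTDP1 cells/well (vehicle DMSO, no 20 nM CPT); pinned compounds; ≥48 hr at 37 °C; CellTiter-Glo luminescence as viability measure.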
HT1080 IDH1KD tx: kills HT-1080 cells with IDH1 knockdown; 2% of 360,000 active; HT-1080 IDH1 knockdown viability, ATP luminescence, 48 h; Potency, µM (highest dose often 46.1 µM), without a hit: at the highest dose activity, negative = toxicity, hits mostly cytotoxic; AID 686971;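 also: 0% = DMSO wells and -100% = cell-free medium wells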
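CellTiter-Glo luminescence after 48 h compound exposure at 37 degrees C of IDH1-knockdown HT-1080 cells in 5% FBS RPMI. %Activity scaled between DMSO wells and cell-free media wells, with curves fitted and assigned curve classes.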
HT1080NT lethal: kills 2HG-producing HT-1080-NT fibrosarcoma cells. HT-1080-NT fibrosarcoma viability, CellTiter-Glo ATP luminescence, 48 h. 1.6% of 360,000 active. AID 686970. Potency, µM (top dose mostly 46.1 µM), for the others: top-dose activity, negative = less viability, usual class: cytotoxic;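 also: NT is the 2HG producing partner of a matched IDH1 knockdown line; 0% = DMSO-treated cells and -100% = media-only wells without cells; nearly all actives have a fitted effect of over 55% in size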
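Fibrosarcoma NT cells, 750 per well in 5% FBS RPMI, were exposed to compound for 48 hours. Viability: CellTiter-Glo luminescence.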
KB-V1 cytotox: kills drug-selected multidrug resistant KB-V1 cells. 3.4% of 400,000 active. Potency, µM (titrated, usually from 46.1 µM), most hits filed as cytotoxic. KB-V1 MDR cells viability, CellTiter-Glo, 72 h. AID 1347076; also: nearly all actives have a fitted effect of over 60% in size
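qHTS viability screen in drug-selected KB-V1 MDR cells: 72 h compound treatment at 37 degrees C, ATP luminescence end point.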
TDP1 cell CPT: growth inhibition of DT40 Tdp1-/-;hTDP1 cells with camptothecin (screen for TDP1 inhibitors); 12% of 420,000 active; AID 686979; chicken DT40 Tdp1-/-;hTDP1 cells + 20 nM CPT, ATP luminescence, 48 h; Potency, µM (highest dose often 46.2 µM), inactives show top-dose activity change, negative = growth inhibition, usual class: inhibitors; also: nearly all actives have a fitted effect of over 55% in size
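Chicken DT40 Tdp1-/- cells complemented with human TDP1, 400 cells/well, exposed to compounds plus 20 nM camptothecin for at least 48 h at 37 C; viability read as ATP content by CellTiter-Glo luminescence.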
KB-3-1 cytotox: kills parental KB-3-1 adenocarcinoma cells; KB-3-1 viability, CellTiter-Glo ATP luminescence, 72 h; Potency, µM (titrated, usually from 46.1 µM), most hits filed as cytotoxic; 1.4% of 400,000 active; AID 1347075; also: nearly all actives have a fitted effect of over 60% in size
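Cytotoxicity measured as CellTiter-Glo luminescence after 72 h at 37 C. Compound titrations were pinned onto drug-naive KB-3-1 parental adenocarcinoma cells grown in DMEM with 10% FBS, and normalized data fitted to concentration-response curves.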
Numbers without * were called inactive; [ ] = dose if it differs, or a comment. Compounds with a hit are over-represented: about 19% of the library has one in this group of screens. Calls follow the shape of the dose curve; as a rule, active = well fitted curve in the direction sought with a large enough effect; inconclusive = small, poorly fitted or top-dose-only effect, or another doubt; inactive = no such curve, though single readings can be large; an effect the other way counts as inactive or inconclusive. Unless noted, % is scaled to controls: 0 for no effect and ±100 for the full control effect; potency is read from the fitted curve at half-maximal effect.

How did CCOC(=O)/C=C1/SCC(=O)N1CC(=O)NC12CC3CC(CC(C3)C1)C2 do in these assays?
TDP1 cell noCPT: 20.6µM*; HT1080 IDH1KD tx: -5.7%; HT1080NT lethal: -5.3%; KB-V1 cytotox: inactive; TDP1 cell CPT: inconclusive; KB-3-1 cytotox: inactive

How did Cc1ccc(-c2nnn(CC(=O)Nc3ccc(S(=O)(=O)N4CCC(C)CC4)cc3)n2)cc1 do in these assays?
TDP1 cell noCPT: 18.4µM*; HT1080 IDH1KD tx: 11.6µM*; HT1080NT lethal: 23.1µM*; KB-V1 cytotox: inconclusive; TDP1 cell CPT: inconclusive; KB-3-1 cytotox: inactive

How did COc1ccc(S(=O)(=O)Nc2cccc(N(C)S(C)(=O)=O)c2)cc1C do in these assays?
TDP1 cell noCPT: 20.6µM*; HT1080 IDH1KD tx: 7.7%; HT1080NT lethal: -2.9%; KB-V1 cytotox: 14.6µM*; TDP1 cell CPT: 25.9µM*; KB-3-1 cytotox: inconclusive

What do the screens show for `CC1(NC(=S)Nc2ccccc2)CCS(=O)(=O)C1` (stereo unspecified)?
TDP1 cell noCPT: -21.2%; HT1080 IDH1KD tx: 9.6%; HT1080NT lethal: 12.2%; KB-V1 cytotox: inactive; TDP1 cell CPT: -7.2%; KB-3-1 cytotox: inactive

What do the screens show for `COc1cccc(NC(=O)C2(C)CCN2C(=O)Cc2ccc(C(C)C)cc2)c1` (stereo unspecified)?
TDP1 cell noCPT: inconclusive; HT1080 IDH1KD tx: -28.9%; HT1080NT lethal: -21.6%; KB-V1 cytotox: inactive; TDP1 cell CPT: 18.4µM*; KB-3-1 cytotox: inactive

How did CCC(=O)Nc1ccc(C(=O)NNC(=O)CCCCC(=O)NNC(=O)c2ccc(NC(=O)CC)cc2)cc1 do in these assays?
TDP1 cell noCPT: -21.3%; HT1080 IDH1KD tx: -3.2%; HT1080NT lethal: -1.7%; KB-V1 cytotox: inactive; TDP1 cell CPT: 3.1%; KB-3-1 cytotox: inactive

Results for CCCC[C@@H]1C[C@H]1[C@@H](NC(=O)c1ccco1)c1ccccc1C(F)(F)F ?
TDP1 cell noCPT: inconclusive; HT1080 IDH1KD tx: 3.6%; HT1080NT lethal: 1.9%; KB-V1 cytotox: inactive; TDP1 cell CPT: inconclusive; KB-3-1 cytotox: inactive

How did CCOc1ccc(OCCC(=O)OCC(=O)Nc2cccc(S(=O)(=O)N3CCCCC3)c2)cc1 do in these assays?
TDP1 cell noCPT: inconclusive; HT1080 IDH1KD tx: 0.0%; HT1080NT lethal: -3.7%; KB-V1 cytotox: inactive; TDP1 cell CPT: inconclusive; KB-3-1 cytotox: inactive

Results for CCOC(=O)C(C(C)=O)c1c(Br)c(O)c(O)c2c(C(=O)c3ccc(C)cc3)coc12 (stereo unspecified) ?
TDP1 cell noCPT: 2.59µM*; HT1080 IDH1KD tx: 8.91µM*; HT1080NT lethal: 8.91µM*; KB-V1 cytotox: 20.6µM*; TDP1 cell CPT: 2.91µM*; KB-3-1 cytotox: inactive

Results for COc1cccc(C(=O)N2N=C(c3cccc(OC)c3)CC2(O)C(F)(F)F)c1 (stereo unspecified) ?
TDP1 cell noCPT: inconclusive; HT1080 IDH1KD tx: -0.1%[9.24 µM]; HT1080NT lethal: -26.8%; KB-V1 cytotox: inactive; TDP1 cell CPT: inconclusive; KB-3-1 cytotox: inactive

Results for O=C(O)c1ccc(N=Cc2c(O)ccc3ccccc23)cc1 ?
TDP1 cell noCPT: -21.4%; HT1080 IDH1KD tx: inconclusive; HT1080NT lethal: inconclusive; KB-V1 cytotox: inactive; TDP1 cell CPT: 0.1%; KB-3-1 cytotox: inactive

What do the screens show for `Cc1ccc(OCC(=O)Nc2ccc(S(=O)(=O)Nc3ccccn3)cc2)c(C)c1`?
TDP1 cell noCPT: 18.4µM*; HT1080 IDH1KD tx: -5.3%; HT1080NT lethal: -5.2%; KB-V1 cytotox: inactive; TDP1 cell CPT: inconclusive; KB-3-1 cytotox: inactive

How did COc1cc(C2C(=O)N(C3CCCCC3)CC(=O)N2C2CCCC2)ccc1OC(C)C (stereo unspecified) do in these assays?
TDP1 cell noCPT: -11.4%; TDP1 cell CPT: -13.1%
